# High-throughput results (PubChem)
# Compounds with a hit are over-represented: about 2.5% of the library has one in this group of screens.
# V-ATPase pHluor: yeast V-ATPase proton transport regulation by pHLuorin. AID 504577. 0.37% of 350,000 active. S. cerevisiae, pHLuorin cytosolic pH fluorescence. response, % at 10 µM; in the data active = response mostly above about 7.3%, no sharp cut-off; inactive = mostly below about 5.4%; note: actives read high
# AI-2 QS mod: modulates the Vibrio harveyi AI-2 quorum sensing system; Vibrio harveyi JMH597 AI-2 luminescence/OD600 ratio, 9 h; active compounds read low; strain lacks LuxN and CqsS sensors; 0 = neutral-control median; activity change, % at 7.5 µM; 0.4% of 300,000 active; AID 2094; in the data active = activity change below about -75%, passing the limit was not always enough; inconclusive = no clear call, values can overlap the other calls;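 note: luminescence divided by OD600 gain over 9 h not by final OD600 alone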
# ATG4B inh: blocks human ATG4B protease cleavage of LC3 substrate | Q9Y4P1 | ATG4B cleavage of LC3-PLA2, NBD-HPC fluorescence, 1 h | inhibition, % at 8.33 µM | 0.51% of 340,000 active | AID 504462; in the data active = inhibition above about 40%
# Target sequence (Q9Y4P1 whole entry, looked up): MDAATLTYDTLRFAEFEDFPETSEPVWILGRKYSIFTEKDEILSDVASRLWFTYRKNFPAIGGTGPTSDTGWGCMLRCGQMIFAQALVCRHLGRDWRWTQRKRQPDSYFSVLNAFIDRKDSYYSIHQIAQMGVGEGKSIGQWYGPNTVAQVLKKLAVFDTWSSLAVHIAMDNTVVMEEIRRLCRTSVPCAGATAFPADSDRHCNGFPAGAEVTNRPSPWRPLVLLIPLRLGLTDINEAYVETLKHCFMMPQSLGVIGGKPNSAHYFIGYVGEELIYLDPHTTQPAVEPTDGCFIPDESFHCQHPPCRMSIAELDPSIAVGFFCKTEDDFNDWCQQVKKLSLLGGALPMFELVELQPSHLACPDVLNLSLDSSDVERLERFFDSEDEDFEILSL
# Efflux pump mplx: antifungal efflux pump inhibition, Nile Red retention; 0.44% of 330,000 active; inhibition, % at 10 µM; S. cerevisiae Candida pump triplex; AID 485275;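 active = plate passing quality check with inhibition over a set limit, or well fluorescence over plate mean plus 4 SD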;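 note: Nile Red retained in pooled yeast measured as flow cytometry median fluorescence; 0% = buffer negative control and 100% = Enniatin B positive control; higher means more Nile Red kept so more efflux inhibition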
# SUMO Mot1 rescue: inhibitors of SUMOylation pathway: yeast Mot1-301 growth rescue. 1% of 320,000 active. AID 2716. S. cerevisiae Mot1-301 growth rescue, ATP luminescence, 38.5C; percent above DMSO median, 100 means doubled. growth rescue, % at 18.8 µM;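 active = every valid replicate shows activation above 250% relative to neutral control wells; inactive = the rest, any valid replicate at or below 250%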;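 note: OY570 slx delta 5 strain wells were the positive control but not used for scaling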
# Yeast Mot1 SUMO: inhibits SUMO pathway, affecting Mot1-301 yeast growth. S. cerevisiae Mot1-301 galactose growth, ATP luminescence, 24 h; -100 = growth of slx-deleted rescue strain. AID 493004. shares compounds with SUMO Mot1 rescue. growth activity, percent, % at 42 µM. 2,300 tested, under 10 active;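 active = Signal drops as the depositor expects, and the fitted half-maximal dose is no more than ten times the top valid tested dose; inconclusive = Poor fit, or a flat curve whose signal drops by 30% to 70%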;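 note: more negative values mean stronger growth rescue toward the control strain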
# * marks the source's active call; other numbers are inactive results; ? = inconclusive; . = no result shown; + = active, no number; ! = a repeat was not active; [ ] = dose if it differs, or a comment.
SMILES,V-ATPase pHluor,AI-2 QS mod,ATG4B inh,Efflux pump mplx,SUMO Mot1 rescue,Yeast Mot1 SUMO
O=C(c1ccc(Br)cc1)C(CN1CCOCC1)c1ccccc1 (stereo not given),2.4,47.8,3.6,0.0,460.1*,-1.2
CC(C)NC(=O)c1cc2c(C(F)(F)F)nn(C)c2s1,-4.6,20.8,2.0,0.3,32.0,.
O=C(CN1CCN(Cc2ccc(Cl)cc2)C1=O)NCCCN1CCOCC1,-2.8,34.0,-10.7,-0.1,-9.0,.
CC(=O)N1CCN(CC(=O)NC(=O)Nc2ccc3c(c2)OCCO3)CC1,-4.8,7.4,2.2,-0.1,-17.1,.
Cn1cnc2cc(NC(=O)c3ccc(Cl)cc3)ccc21,-4.3,9.7,-0.6,-0.4,6.7,.
Clc1ccc(OCc2nnnn2-c2ccccc2)cc1,7.3,11.2,-5.0,0.3,-12.7,.
COc1ccccc1CC(=O)N1CCN(S(=O)(=O)c2ccccc2)CC1,1.1,11.7,0.2,0.1,383.1*,-0.3
O=C(NCCC(=O)N1CCc2ccccc21)c1ccco1,-2.5,12.4,5.6,0.0,11.1,.
Cc1cc(C)c(NC(=O)CSc2nnnn2-c2cccnc2)c(C)c1,2.2,14.0,-1.9,0.0,-0.9,.
CCOCc1c(C(=O)OCC(=O)/C(C#N)=C(\C)N)oc2ccccc12,6.1,16.2,-7.7,-0.1,-11.0,.
CCOc1ccccc1NC(=O)C1COc2ccccc2O1 (stereo not given),5.2,4.6,3.7,-0.1,-4.0,.
O=C1C(=O)N(CCCO)C(c2ccc(Br)cc2)/C1=C(\O)c1ccc(Br)cc1 (stereo not given),-1.2,4.5,1.8,-0.2,-8.2,.
Cc1cc(-c2ccccc2)n(-c2ccc(C(=O)NC(C)C)cc2)n1,-2.0,7.3,-3.3,-0.1,644.8*,0.1
Cc1ccc(S(=O)(=O)NNC(=O)c2cc3cc4ccccc4nc3s2)cc1,1.8,-5.5,-24.2,0.0,553.2*,-0.7
O=C(CCN1C(=O)C2C3CCC(C3)C2C1=O)Nc1cccc(Cl)c1 (stereo not given),2.7,4.2,8.2,0.3,1.2,.
O=C(CCCCCn1c(=O)[nH]c2ccsc2c1=O)NCc1ccc(F)cc1,-0.3,8.8,9.1,0.0,883.0*,0.4
COc1ccc(S(=O)(=O)N2CCCOC2CNC(=O)C(=O)NCCCN2CCOCC2)cc1C (stereo not given),0.5,15.9,-1.9,-0.3,415.5*,-0.9
COc1cccc(/C=N/n2c(N)nc3ccccc32)c1OC,2.1,7.9,-28.3,0.0,616.0,.
Cc1ccc(C(C(=O)NCC2CCCO2)N(Cc2ccccc2F)C(=O)Cn2nnc(-c3cccs3)n2)cc1 (stereo not given),2.5,13.9,-12.2,-0.1,371.4*,0.1
CC(C)/C=N/Nc1nc(-c2ccc(Br)cc2)cs1,6.7,6.0,12.2,-0.2,-10.6,.
O=[N+]([O-])c1cc([N+](=O)[O-])c2cc3ccccc3nc2c1,12.9,23.6,13.5,-0.2,467.7*,-1.3
CC(=O)c1c(Nc2cccc(F)c2)oc(C)cc1=O,1.3,5.8,7.9,0.0,951.5*,-0.2
O=[N+]([O-])c1nn(-c2ccc(Cl)cc2)n(O)c1=NCc1ccccc1Cl,-1.2,20.8,-0.4,0.0,+,-0.8
CC(NC(=O)c1cnc2n(c1=O)CCS2)c1ccccc1 (stereo not given),-4.5,15.8,-11.7,0.0,994.4*,0.1
O=C(Nc1ccc(F)cc1)Nc1ccc(S(=O)(=O)N2CCCC2)cc1,-2.9,.,-10.8,-0.1,30.0,.
SMILES,V-ATPase pHluor,AI-2 QS mod,ATG4B inh,Efflux pump mplx,SUMO Mot1 rescue,Yeast Mot1 SUMO
O=S1(=O)CC(N2CCCCC2)C(N2CCCCC2)C1 (stereo not given),-1.2,2.4,-14.2,-0.1,366.0*,0.2
CCCCSCCCNC(=O)Nc1cccc(OC)c1,-0.5,5.2,9.4,0.0,548.8*,-0.8
Cn1c(C(=O)OCC(=O)NCCc2ccccc2)cc2sccc21,0.3,13.9,0.5,0.6,344.6,.
NC(=O)CN1CCOCCN(CC(N)=O)CCOCC1,.,2.5,6.5,0.1,409.8*,0.3
Cc1ccc(S(=O)(=O)N2CCN(CC(O)COc3ccccc3)CC2)cc1 (stereo not given),-2.5,34.1,-8.4,0.0,-20.7,.
Cc1nn(-c2ccccc2[N+](=O)[O-])c(=O)c2ccccc12,2.0,-9.3,2.5,0.1,3.4,.
O=C(NCC(=O)N1CCN(c2cccc(Cl)c2)CC1)c1ccc(Br)o1,-1.7,3.0,0.1,-0.2,24.0,.
O=C(COC(=O)c1ccc([N+](=O)[O-])s1)c1ccc[nH]1,39.2*,.,-5.1,0.1,516.2*,-2.9
CC(C)C(NC(=O)c1c(F)cccc1F)C(=O)NCC(c1ccccc1)N(C)C (stereo not given),-3.0,22.3,2.3,-0.1,5.6,.
CCC(=O)Nc1ccc2nc(C)n(CC(=O)Nc3ccccc3)c(=O)c2c1,-8.5,12.0,4.9,0.0,7.9,.
OCCN1CN=C(Nc2nc3ccccc3o2)NC1,1.9,20.7,7.9,-0.2,+,0.4
COc1ccc(C(=O)Nc2ccccc2C(=O)NCCN2CCOCC2)cc1OC,-1.2,10.9,-8.7,-0.1,424.1*,0.1
Cc1ccc(Cn2c(NCCc3ccccc3)nc3c2c(=O)n(C)c(=O)n3C)cc1,-1.8,-3.2,2.9,0.0,970.1*,0.6
CNC(=O)C[C@H]1C(=O)N(c2ccc(Br)cc2)C[C@@H]1C,0.0,.,.,.,.,.
COc1cc(/C=C(\NC(=O)c2ccccc2)C(=O)Nc2nccs2)ccc1OC(C)=O,0.0,21.6,-10.1,-0.1,395.1*,0.4
C=CCNC(=O)NC(=O)COC(=O)/C(C#N)=C/c1ccc(OC)cc1,-1.4,12.2,-3.6,0.0,5.8,.
O=C(O)c1cn(Cc2ccccn2)c(=O)c2ccccc12,-0.6,13.1,-7.8,0.0,+,0.0
CCOc1ccccc1N(CC(=O)NCC1CCCO1)C(=O)CCC(=O)Nc1cc(C)on1 (stereo not given),-5.4,28.1,2.9,0.0,-20.3,.
CCC(=O)N1c2ccc(S(=O)(=O)N3CCN(c4ccc([N+](=O)[O-])cc4)CC3)cc2CC1C (stereo not given),-3.7,5.3,5.0,0.0,456.4*,-0.5
COc1cc(C(=O)OCC(=O)NCc2ccccc2)cc(NC(=O)c2ccco2)c1OC,-0.1,5.0,-9.1,0.0,383.1*,0.3
CCc1ccccc1NC(=O)N[C@@H](C)C(=O)OC,0.1,7.6,5.7,0.2,649.8*,0.3
COc1ccc(NC(=S)NC(=O)C2CCC2)cc1,2.7,-0.6,6.4,0.2,555.1*,-0.7
O=C1CN(CC(=O)Nc2cccc(Cl)c2Cl)c2ccccc2N1,-1.5,8.3,-2.0,0.2,10.3,.
Fc1ccc(-c2nnc3ccc(N4CCCC4)nn23)cc1,-1.7,21.4,-9.5,0.1,775.1*,-0.7
COc1ccc(C(=O)Nc2cc(Cl)ccc2OC(=O)c2ccc(OC)cc2)cc1,.,11.7,-4.7,0.1,-8.4,.
